Assay outcomes as filed in PubChem BioAssay.
Hits are enriched below; roughly 4.3% of the tested compounds scored in any of these assays.
dFosB activator: mouse delta FosB homodimer activation; purified delta FosB, TAMRA-CDK5 oligo fluorescence polarization; percent of positive-control signal above neutral wells; activation, % at 25 µM; 0.99% of 340,000 active; AID 493131;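 active = mean activation above about 17%, with every replicate also reaching it, limit read from the data, passing the limit was not always enough; inconclusive = only one of the two conditions met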
Target sequence (P13346 whole entry, looked up): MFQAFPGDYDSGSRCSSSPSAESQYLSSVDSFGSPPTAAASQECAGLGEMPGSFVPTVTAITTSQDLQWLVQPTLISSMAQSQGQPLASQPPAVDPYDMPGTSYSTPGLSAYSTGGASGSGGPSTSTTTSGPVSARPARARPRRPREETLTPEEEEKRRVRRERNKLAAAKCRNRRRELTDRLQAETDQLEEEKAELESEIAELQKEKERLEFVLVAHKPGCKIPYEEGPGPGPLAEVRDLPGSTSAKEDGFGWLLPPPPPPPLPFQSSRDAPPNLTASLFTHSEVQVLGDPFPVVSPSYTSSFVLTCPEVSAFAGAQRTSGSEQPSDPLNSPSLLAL
NR3A LBD binder: modulators (binders) of human NR3A ligand-binding domain | NR3A LBD differential scanning fluorimetry, Tm shift; 0% = protein alone, 100% = glycine-bound protein | Tm shift relative to glycine control, % at 25 µM | 2.5% of 340,000 active;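 active = melting temperature shift of at least 10% of the positive control shift, at one fixed dose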
Yeast superoxide: lowers age-related superoxide in aged yeast cells; S. cerevisiae aged cells, superoxide DHE fluorescence; active compounds read low; 0.18% of 330,000 active; AID 2690; superoxide response (% of plate mean), % at 10 µM;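 active = superoxide response under a set limit, about three screen SD below normal, cut at about 65% in these data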;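 also: yeast aged for seven days with compound at 30 °C before DHE staining; 100% = average MFI of all compound-treated wells on the plate with controls excluded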
UBC13 inh: blocks human UBC13 polyubiquitin chain formation. AID 485273. P61088. 0.47% of 330,000 active. inhibition, % at 20 µM. TR-FRET; in the data active = inhibition above about 45%, passing the limit was not always enough; inconclusive = no clear call, values can overlap the other calls
NALP1 yeast inh: blocks the NALP1 inflammasome reconstituted in yeast. S. cerevisiae NALP1/ASC/caspase-1 growth, X-gal OD620, 72 h. inhibition, % at 10 µM. 0.61% of 280,000 active. AID 2071; in the data active = inhibition mostly above about 24%, no sharp cut-off; inactive = mostly below about 32%
Starred values were filed as active, the others as inactive.

Results for CCOc1cccc(C(=O)Nc2ccc(NC(=O)c3ccccc3)c(C)c2)c1 ?
dFosB activator: 10; NR3A LBD binder: 0; Yeast superoxide: 93; UBC13 inh: 4; NALP1 yeast inh: 15

Results for O=C(Nc1ccccc1)c1cc([N+](=O)[O-])ccc1N1CCCCC1 ?
dFosB activator: -2; NR3A LBD binder: -6; Yeast superoxide: 93; UBC13 inh: 4

Results for O=C(Nc1cccc(C(F)(F)F)c1)c1cccnc1NCCc1ccccc1 ?
dFosB activator: 0; NR3A LBD binder: 28*; Yeast superoxide: 90; UBC13 inh: 18; NALP1 yeast inh: 17

What do the screens show for `COc1ccc(-c2cc(C3CCN(Cc4ccc([N+](=O)[O-])cc4)CC3)[nH]n2)cc1`?
dFosB activator: 7; NR3A LBD binder: -9; Yeast superoxide: 97; UBC13 inh: 11; NALP1 yeast inh: 8

How did CC[n+]1c(/C=C/C=C/N(C(C)=O)c2ccccc2)sc2ccccc21 do in these assays?
dFosB activator: 43*; NR3A LBD binder: 2; Yeast superoxide: 119; UBC13 inh: -241; NALP1 yeast inh: -8

What do the screens show for `COc1cc(-c2nn3c(COc4ccccc4)nnc3s2)cc(OC)c1OC`?
dFosB activator: -9; NR3A LBD binder: 1; Yeast superoxide: 106; UBC13 inh: 18; NALP1 yeast inh: -4

Results for O=C(CCCN1C(=O)/C(=C/c2cccs2)SC1=S)Nc1ccccc1O ?
dFosB activator: 34*; NR3A LBD binder: 10*; Yeast superoxide: 109; UBC13 inh: -9; NALP1 yeast inh: -8

What do the screens show for `Fc1ccccc1NC(=S)NCCc1cccc(Cl)c1`?
dFosB activator: -12; NR3A LBD binder: -12; Yeast superoxide: 93; UBC13 inh: -2; NALP1 yeast inh: 30*

What do the screens show for `Cc1cccc(NC(=O)CSCC(=O)N(C)CCOc2ccc(Cl)cc2)c1`?
dFosB activator: -5; NR3A LBD binder: -3; Yeast superoxide: 112; UBC13 inh: 5

How did Cn1c(N)c(C(=O)N/N=C/c2ccccc2)sc1=S do in these assays?
dFosB activator: -9; NR3A LBD binder: 33*; Yeast superoxide: 121; UBC13 inh: 2

Results for O=S(=O)(Nc1cccc(S(=O)(=O)N2CCCC2)c1)c1cccc(Br)c1 ?
dFosB activator: -5; NR3A LBD binder: -3; Yeast superoxide: 157; UBC13 inh: -4

How did COc1ccccc1C(=O)NNC(=O)c1ccc(NC(=O)C(C)C)cc1 do in these assays?
dFosB activator: 2; NR3A LBD binder: 0; NALP1 yeast inh: -37

What do the screens show for `CC(=O)Nc1cc2c(cc1C(C)=O)OCCO2`?
dFosB activator: 8; NR3A LBD binder: 13*; Yeast superoxide: 99; UBC13 inh: 1; NALP1 yeast inh: -10

How did CC(C)c1ccc(N2C(=O)CC(Sc3ncn[nH]3)C2=O)cc1 (configuration not stated) do in these assays?
dFosB activator: 1; NR3A LBD binder: -1; Yeast superoxide: 85; UBC13 inh: 0; NALP1 yeast inh: 101*

Results for CCCOc1ccccc1/C=C1\SC(N)=NC1=O ?
dFosB activator: -18; NR3A LBD binder: 2; Yeast superoxide: 91; UBC13 inh: -1; NALP1 yeast inh: 8

How did COc1ccc(C2CC(=O)c3c(C)nc(N4CCN(c5ccccc5)CC4)nc3C2)cc1 (configuration not stated) do in these assays?
dFosB activator: -1; NR3A LBD binder: 727*; Yeast superoxide: 110; UBC13 inh: 15

What do the screens show for `O=[N+]([O-])c1ccc(OCC(O)CN2CCN(c3ccccc3F)CC2)cc1` (configuration not stated)?
dFosB activator: -5; NR3A LBD binder: -3; Yeast superoxide: 113; UBC13 inh: -1; NALP1 yeast inh: 46*

How did CSc1ncccc1C(=O)N1CCN(S(=O)(=O)c2ccc(C)cc2)CC1 do in these assays?
dFosB activator: 1; NR3A LBD binder: -2; Yeast superoxide: 92; UBC13 inh: 0; NALP1 yeast inh: -3

Results for O=C(Nc1cc(C(F)(F)F)ccc1Cl)c1ccc(NC(=O)C(F)(F)F)cc1 ?
dFosB activator: inconclusive; NR3A LBD binder: 28*; Yeast superoxide: 103; UBC13 inh: 6; NALP1 yeast inh: 12
